Legend:
ETS1 [1] = molecular target: T1, ETS1 (UniProt P14921); assay: ETS1 binding intensity (PBM fluorescence), ETS1 alone (arbitrary fluorescence units); higher = stronger binding; details: ETS1 concentration 1 nM; RUNX1 concentration 0 nM
T1 sequence: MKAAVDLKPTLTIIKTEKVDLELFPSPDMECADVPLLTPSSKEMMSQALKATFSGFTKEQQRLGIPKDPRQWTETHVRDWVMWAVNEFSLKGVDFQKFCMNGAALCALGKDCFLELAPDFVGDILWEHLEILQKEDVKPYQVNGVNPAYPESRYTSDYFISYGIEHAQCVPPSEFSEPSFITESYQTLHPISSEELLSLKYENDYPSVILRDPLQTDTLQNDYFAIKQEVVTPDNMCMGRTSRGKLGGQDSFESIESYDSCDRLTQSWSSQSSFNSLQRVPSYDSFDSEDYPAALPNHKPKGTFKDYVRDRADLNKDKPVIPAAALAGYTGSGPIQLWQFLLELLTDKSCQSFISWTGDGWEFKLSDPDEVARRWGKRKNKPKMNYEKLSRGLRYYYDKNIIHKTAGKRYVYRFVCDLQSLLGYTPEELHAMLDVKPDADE

RUNX1 [2] = molecular target: RUNX1 (UniProt Q01196); assay: RUNX1 binding intensity (PBM fluorescence), RUNX1 alone (arbitrary fluorescence units); higher = stronger binding; details: RUNX1 concentration 2 nM; ETS1 concentration 0 nM
Chain of RUNX1 (Q01196 whole entry): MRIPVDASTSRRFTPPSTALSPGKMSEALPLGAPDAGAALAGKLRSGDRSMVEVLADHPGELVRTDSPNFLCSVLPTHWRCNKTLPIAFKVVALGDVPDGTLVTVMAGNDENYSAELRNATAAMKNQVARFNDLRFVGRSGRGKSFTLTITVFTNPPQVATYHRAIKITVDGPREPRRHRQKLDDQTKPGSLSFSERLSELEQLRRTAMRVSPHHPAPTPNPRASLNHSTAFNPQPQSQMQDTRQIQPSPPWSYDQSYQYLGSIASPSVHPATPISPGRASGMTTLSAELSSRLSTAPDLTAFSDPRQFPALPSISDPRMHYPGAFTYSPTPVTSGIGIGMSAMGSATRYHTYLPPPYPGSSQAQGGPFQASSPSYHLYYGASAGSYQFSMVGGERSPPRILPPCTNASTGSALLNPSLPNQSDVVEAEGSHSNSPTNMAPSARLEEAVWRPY
Description: (§1)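 Cooperative gcPBM on 36-bp genomic probes with neighbouring ETS1 and RUNX1 sites. Recombinant human RUNX1 (2 nM) was incubated alone or with ETS1 (25 nM) and detected with anti-RUNX1 antibody plus Alexa488 secondary. Values are medians over 4 replicate spots; the RUNX1+ETS1 data were normalised to the RUNX1-only data. The probes sit in constant array flanks that are not printed.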

ETS1 [3] = molecular target: T1, ETS1; assay: ETS1 binding intensity (PBM fluorescence) in presence of RUNX1, normalised to ETS1-only experiment (arbitrary fluorescence units); higher = stronger binding; details: ETS1 concentration 1 nM; RUNX1 concentration 25 nM
RUNX1 [4] = molecular target: RUNX1 (UniProt Q01196); assay: RUNX1 binding intensity (PBM fluorescence) in presence of ETS1, normalised to RUNX1-only experiment (arbitrary fluorescence units); higher = stronger binding; details: RUNX1 concentration 2 nM; ETS1 concentration 25 nM
Description: as §1
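Wherever RUNX1 binding intensity (PBM fluorescence) in presence of ETS1, normalised to RUNX1-only experiment is given: Full-length recombinant human ETS1 or RUNX1 bound to double-stranded 36-bp genomic probes on microarrays, detected by protein-specific primary antibody and Alexa488 secondary, spot fluorescence as median of four replicate spots.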
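Wherever RUNX1 binding intensity (PBM fluorescence), RUNX1 alone is given: Full-length recombinant human RUNX1 bound to double-stranded 36-bp genomic probes on a high-density microarray, scored as Alexa488 fluorescence per spot via anti-RUNX1 antibody, median of four replicate spots.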

Sequence	ETS1 binding intensity (ETS1 [1])	RUNX1 binding intensity (RUNX1 [2])	ETS1 binding intensity (ETS1 [3])	RUNX1 binding intensity (RUNX1 [4])
GAAAGACAGGATGTGGGATAGATCTCAACCACCTTT	2590	817	4970	4740
GTTGTGCTCTTTCCTGCTTCCCGCAGTTTTTTAGTT	626	1470	921	1890
TTTGAGCGGGCAGGATGTGGTGACAATGATACTGCA	4280	750	8140	2370
AGCACCCGGAAGTCGGAGCTGCGCACGCACCGCGGG	2180	751	1910	1210
CATGACGAAGGGGAAGGATGTGGTTTGAGGGCAGCA	774	847	8460	1310
AGCGCCGGAAGTGTGTCTGCGTAAAACTGCGGCTCG	3490	740	3720	1520
CCGGGACAGGAAGAGGCTGGGGACCGCGGCGAAGGT	1440	710	1550	1030
AGCCTGGCCTCGGCAGGATGTGGGTGTAGGTCATGC	4780	732	7380	999
TTTAGACACCGCTTCCTGCCACAAGCCCAAGACTTA	758	918	839	3470
GGGAGGTCACATCCTGCCCGCGGTCTCAGAAAAGCT	821	782	989	2080
GAGGGCTGCTTCCTGCTCTGTGGAGGCCGCAGCGGG	555	682	594	1270
GTTCCTTTGAAAGCAGGATGTGGTTTGCCCCAGCTT	5390	881	29200	3730
GCCTGAGCGGAAACCCGGCGCCACCACAAGATGGCA	637	990	2040	1200
AGACGGGACCGGAAGCCGGGCCGCAGGCGGCCGGGC	5400	811	6650	1240
ACCACCCACTTCCCGCGCAGTTCCAAACCGCGACCA	302	1590	795	5270
CCACGTAAAGGCGGAAGCGGTTGAGTGGACGCCATC	3090	708	4150	1640
AGTTTCTTCTTTCCGGTGGGTTTGTGGTCTTGCTGA	1160	1390	2990	2770
GGACTTCCTGAACTGGGAGGTCACCGACCACAACCT	354	831	671	1740
GCAATGCCGCTACCGGAAGTGCGGGTCGCGCTCCCG	26000	749	26000	1620
AGTAGGATGGGAGGAAGTGGTTTGTAAGAGGAGGAC	1780	769	2740	1480
CCGGGACCGGAAGAGGGAGCCGTGGTTGCTGGAACT	3040	744	4030	1960

Sequence	ETS1 binding intensity (ETS1 [1])	RUNX1 binding intensity (RUNX1 [2])	ETS1 binding intensity (ETS1 [3])	RUNX1 binding intensity (RUNX1 [4])
CGCCCACCACTTCCTGCTGGCGGTCGGCAAGCGTTG	1430	1020	2240	8670
TTTCTCTTCCTGTTTCCACCCTGACCACAGCCAGCT	476	2930	1350	5140
CCTTTACTTCCTTTTACTTCTAACCACAGAATTAAA	444	7760	1810	14200
TGGGCTTTGCAGGAAGCTGTGGTTCACCTACAGCCT	1160	692	2110	866
GCCCCGGAAGTGGCCCGGCTGTTGGCCGCAGCGGGA	2810	667	3480	1710
CCAGAATGCAGGAAGTGCTGTGGTTTGACTTTGTTT	3550	831	9350	1970
GGCAGGAAAGAGCTGATGCATTTCAACCGCAGCCTG	520	1110	2430	1040
CTGACACTTCCGGGAGCCTTGTAGCCACAGGAATCA	2490	743	2590	1800
CCGCCCTAGAGCAGGAAATAGCGGTCAGCGCCAGCT	2740	857	7280	1980
TGTCTCTGCCGCCGGAAACCGCGCCGTAGATCATGC	5360	945	7800	1420
ACGTGATGGCAGTCTTCCTGCCCACAAGTTCTGGTC	422	1250	486	1440
AGAGACAGCGGGCGGAAACCGCAGAAAAAGTTGAAA	1640	8270	3260	14200
GCTCCTGGCCCGCACTTCCGACCACACACTGGGGAC	557	1180	592	1610
AGCCAACAGGAAGCTGCAGAGACTAAACCACAGCAA	1150	879	4930	1390
AGGTGTACTTTCCGGGTGCAGACCGCGAATGGATCG	383	743	534	1120
GCTCAAGTACCGGAAAGGCCCGCAGAAAGAAGGGCA	1400	748	1270	1060
CCTGACTTCCTCCTCCCCCTCCCGCCACAATTCCGC	1240	1620	1620	2880
GGGCTCGGGGAGGAAGCGGTGGTTTCTCTTTGAAGC	696	729	907	970
TGACATTTCCGGCCCCACCTCGGCCCGCAGCGCCGC	1180	955	1170	2320
GGCCCGGCCGGAAGAAGCCACCTCCCCCGCACGCGT	2410	849	2860	1240
GAAGCGCTGGGCGGAAGTGGCTGTGGCTTTGCCCTT	9200	735	14300	1620

Sequence	ETS1 binding intensity (ETS1 [1])	RUNX1 binding intensity (RUNX1 [2])	ETS1 binding intensity (ETS1 [3])	RUNX1 binding intensity (RUNX1 [4])
AATGCAGCATTTCCTCTCCAGTTCACCACAGGCCCC	590	1490	634	2420
CTTGCTTAACGCTTCCTGAGGGGTGGTTTGGGTTTT	448	837	369	953
AAATATAGTGCTAAAGGAAGTGGTTTTCATGCAACT	2380	670	4140	1080
GCACTTCCGGAGCCGGGCGTCTACAGACCGCGGCCA	868	804	1050	2190
TATGTGTTTTAGGCAGGATGTGGGTTTTAGTCTTTC	8060	840	36400	2200
TTGCTTTATCACTTCCTGTTTGAGGTTTATATCCAT	5630	1590	9450	3160
GTAAGTAGGCCAGGAAGTGGTCACTGCAGCATGTGA	3740	722	4960	1440
TGTGATAAGGATGTTCGTGTGCCTTGTGGTCAGGTG	623	889	1710	905
TCCTGTAGTTTCCGGCTGAAGTGGTAAGGTTTTTGA	845	925	852	1750
TCAGAGACTTCCGCTCAGCAGCAGCTGCGGCCAGGC	966	671	1330	1850
CCAATGGGCAGGCGGAAACCGCGGGCTCGTGCTCCC	1580	956	2900	1350
GCATTGTGCTTCCGCTCGGGGAAAGACCGCTTACGG	789	851	911	1590
GCGCAAGCAGGAAGCGTTTGCGGTGATCCCGGCGAC	1890	746	9000	2000
CAGTGACAGGAAGTGGTTCAGCGGTTGTTTAGGGCT	7680	892	9430	3830
CACTCCCCGCATCCGGTCTGCGGCGCGCTCGGGGCC	3830	912	4710	29400
CAACCTGCTATAAGGAAGTTAAACCGCAGCTCACCG	718	3670	5980	5610
GACATATCCTGCATTCTCAGAAAAACCACAGGCTAG	391	1290	1050	2000
GGGGAACGGAAGCTGCTGTCGTTACTGGCGGTTGTA	1510	767	1320	929
CTGAGCCGGGACCGGAAGCCGCACCGCCCCCCGCGC	18400	828	21700	1770
TAAGTGAATTTCCTGCCCGCCTCCGCCCACAGCGTA	775	809	744	1790
TGCGACGGAAGCAGGAACTTGCTAACCACAAAACCC	1350	1790	13200	3420

Sequence	ETS1 binding intensity (ETS1 [1])	RUNX1 binding intensity (RUNX1 [2])	ETS1 binding intensity (ETS1 [3])	RUNX1 binding intensity (RUNX1 [4])
AGCGCCACACTTCCGCTTTGCGGCAGTGTGCGCCCC	3490	730	3280	1890
TCTTTAAAACCCGGAAGTTCCTGTGGTTCATACGCT	8500	978	16500	1940
ACACAGAGAGTGAGAGGAAGTGGTTTAGAGATGAGA	2440	769	3210	1050
CACTTCCCCCAGCCTCTCTTTTTAATACCACAATAG	634	3520	876	3290
CCGGTCCTGACCGGAAGCGGTAACCGTCACTCCTTC	21100	703	29000	7940
CCCCTTAGCACAGGATGTGGTCTTTGCATCTTCATT	4640	1040	7360	2960
ACTCACTTCCGTTTAGCTTATCAACCACCAAGAGAC	1020	1390	1060	3210
GCCGTAGCGGAAGAGTGTTCGTGGTCATGTGACGCC	671	718	814	1160
GCAGGGACCGGAAGTCCATGGCTCTGCCGCAACCCT	13400	738	13700	1250
CCTGTACGGAAGCTACTCTGGTTTCATGTGGTTTCA	441	904	654	1030
ATTAGAGGTAGAGGAAATACCACATGCAAAGGTTTG	793	785	1090	863
TAGACTAACAGGGGAGGAAGTGGGTTGCAAGCCGTG	2030	683	2740	868
ATGTCTTCCTGTACAGGAACTGGGTCCCAGCCGCAG	4120	745	4430	1510
GGCAACCCAAGGAAGTATCTCTGAAACCACACAACA	540	1040	1190	1110
GAGAACTTCCGGTGCGCTCCCCGGGACTGCGGTCCC	3420	729	4920	2780
GCCCCCGGCTGGGCAGGATGTGGTGGCAGCTGCAGG	4040	743	5380	1320
TTACCATCGCCCTTCCTGTGGGCTGGGAGGCCAGGT	468	754	373	1060
AATATCCTGTATGTCATGCTTAAAAAGCCACAAAAC	547	875	1070	2050
AGTCAAACAGGATGTGGCTGGGGAGGCGGTTGTCAC	3750	725	4660	2040
ACAGGAAGTGTCTCTATAGAAACCAAACCACAGAAA	1270	935	7500	949
